In the supplement of paper PMC11732987, “Enantioselective OTUD7B fragment discovery through chemoproteomics screening and high-throughput optimisation” (Communications Chemistry, 2025):

How the values were obtained:
Assay in all cases: log2 ratio of Biotin-Ahx-Ub-VS probe labelling (fragment/DMSO); higher = less target engagement (more negative = stronger competition), active = hit call of the paper (q ≤ 0.05, log2 ratio ≤ -1)
Conditions in all cases: compound concentration: 200 uM; treatment time: 3 h
OTUD6B = target: T1, OTUD6B (UniProt Q8N6M0)
T1 sequence (whole entry): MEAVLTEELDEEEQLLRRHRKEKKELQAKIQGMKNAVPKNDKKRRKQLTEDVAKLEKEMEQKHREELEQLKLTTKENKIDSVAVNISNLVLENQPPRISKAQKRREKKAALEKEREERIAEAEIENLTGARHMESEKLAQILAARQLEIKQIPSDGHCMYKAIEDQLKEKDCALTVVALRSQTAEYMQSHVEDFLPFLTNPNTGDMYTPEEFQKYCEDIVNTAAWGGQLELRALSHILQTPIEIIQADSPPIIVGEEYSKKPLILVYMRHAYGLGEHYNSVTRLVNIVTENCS
How it was run: (§1)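 Labelled DUBs from HEK293T lysate were NeutrAvidin-enriched, digested with LysC and trypsin, and run by diaPASEF LC-MS/MS. Before that, each 495 µg sample in Tris/CHAPS/IGEPAL buffer with protease inhibitors was treated in triplicate with fragment at 200 µM or vehicle for 3 h, then with Biotin-Ahx-Ub-VS at 0.5 µM final for 1 h. Values are average log2 ratios of fragment over vehicle by unpaired t-test, based on global-median-normalised Spectronaut label-free quantities from proteins with ≥2 unique peptides.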

OTUD7B = target: T2, OTUD7B (UniProt Q6GQQ9)
T2 sequence (whole entry): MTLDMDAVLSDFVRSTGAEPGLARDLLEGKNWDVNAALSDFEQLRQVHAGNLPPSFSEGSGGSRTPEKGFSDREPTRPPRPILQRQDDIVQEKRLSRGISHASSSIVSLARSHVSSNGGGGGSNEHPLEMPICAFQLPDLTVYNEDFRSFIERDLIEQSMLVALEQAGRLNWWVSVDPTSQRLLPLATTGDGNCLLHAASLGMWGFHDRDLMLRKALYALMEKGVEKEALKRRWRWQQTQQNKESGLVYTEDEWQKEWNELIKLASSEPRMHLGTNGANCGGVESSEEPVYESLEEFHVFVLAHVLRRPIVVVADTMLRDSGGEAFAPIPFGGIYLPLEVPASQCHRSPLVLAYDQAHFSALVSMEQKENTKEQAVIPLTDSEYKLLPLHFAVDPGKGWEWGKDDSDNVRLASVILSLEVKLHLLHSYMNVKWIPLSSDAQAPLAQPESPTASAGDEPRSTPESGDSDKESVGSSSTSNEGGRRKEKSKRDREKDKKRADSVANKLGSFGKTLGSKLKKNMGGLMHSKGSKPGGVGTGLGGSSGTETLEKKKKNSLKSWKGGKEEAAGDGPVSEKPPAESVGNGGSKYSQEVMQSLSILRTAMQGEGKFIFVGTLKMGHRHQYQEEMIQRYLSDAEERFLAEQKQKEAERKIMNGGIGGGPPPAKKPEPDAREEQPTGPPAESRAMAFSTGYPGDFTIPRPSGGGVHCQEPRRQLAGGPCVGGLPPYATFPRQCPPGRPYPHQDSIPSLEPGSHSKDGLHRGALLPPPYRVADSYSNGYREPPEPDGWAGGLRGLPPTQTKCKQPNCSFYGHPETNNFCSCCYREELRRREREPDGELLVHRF
How it was run: as §1

PRPF8 = PRPF8 (UniProt Q6P2Q9)
How it was run: as §1

PSMD7 = target: T3, PSMD7 (UniProt P51665)
T3 sequence (whole entry): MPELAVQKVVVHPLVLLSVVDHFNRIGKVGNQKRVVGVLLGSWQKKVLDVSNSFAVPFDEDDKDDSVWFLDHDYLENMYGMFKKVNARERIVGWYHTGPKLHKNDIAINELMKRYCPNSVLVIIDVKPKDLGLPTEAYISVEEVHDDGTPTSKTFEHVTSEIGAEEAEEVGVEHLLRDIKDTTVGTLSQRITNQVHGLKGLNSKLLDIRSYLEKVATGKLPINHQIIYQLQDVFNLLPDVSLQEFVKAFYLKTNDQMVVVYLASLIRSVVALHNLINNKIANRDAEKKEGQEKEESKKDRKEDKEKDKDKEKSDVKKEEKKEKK
How it was run: as §1

UCHL1 = UCHL1 (UniProt P09936)
UCHL1, sequence (P09936 whole entry, looked up): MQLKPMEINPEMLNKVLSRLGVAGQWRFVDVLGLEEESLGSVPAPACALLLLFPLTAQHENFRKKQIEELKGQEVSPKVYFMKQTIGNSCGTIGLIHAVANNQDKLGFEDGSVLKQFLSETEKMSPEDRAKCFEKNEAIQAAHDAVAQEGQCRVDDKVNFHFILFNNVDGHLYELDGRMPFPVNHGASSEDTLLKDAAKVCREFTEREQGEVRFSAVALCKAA
How it was run: as §1

UCHL3 = target: T4, UCHL3 (UniProt P15374)
T4 sequence (whole entry): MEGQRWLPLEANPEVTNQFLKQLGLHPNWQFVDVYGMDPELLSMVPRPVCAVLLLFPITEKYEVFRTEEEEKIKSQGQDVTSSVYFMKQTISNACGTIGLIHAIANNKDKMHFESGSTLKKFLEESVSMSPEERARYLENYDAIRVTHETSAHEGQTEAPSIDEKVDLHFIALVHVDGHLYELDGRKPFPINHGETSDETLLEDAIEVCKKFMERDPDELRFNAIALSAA
How it was run: as §1

UCHL5 = target: T5, UCHL5 (UniProt Q9Y5K5)
T5 sequence (whole entry): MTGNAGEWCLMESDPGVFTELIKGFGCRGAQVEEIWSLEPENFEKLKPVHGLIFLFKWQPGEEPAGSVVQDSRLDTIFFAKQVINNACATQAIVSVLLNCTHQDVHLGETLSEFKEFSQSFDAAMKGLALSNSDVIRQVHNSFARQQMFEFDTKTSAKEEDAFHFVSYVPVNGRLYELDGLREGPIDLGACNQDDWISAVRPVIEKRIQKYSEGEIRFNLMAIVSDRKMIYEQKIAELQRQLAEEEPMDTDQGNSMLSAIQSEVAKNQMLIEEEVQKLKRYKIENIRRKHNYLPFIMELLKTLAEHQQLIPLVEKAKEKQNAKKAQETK
How it was run: as §1

USP10 = USP10 (UniProt Q14694)
USP10, sequence (Q14694 whole entry): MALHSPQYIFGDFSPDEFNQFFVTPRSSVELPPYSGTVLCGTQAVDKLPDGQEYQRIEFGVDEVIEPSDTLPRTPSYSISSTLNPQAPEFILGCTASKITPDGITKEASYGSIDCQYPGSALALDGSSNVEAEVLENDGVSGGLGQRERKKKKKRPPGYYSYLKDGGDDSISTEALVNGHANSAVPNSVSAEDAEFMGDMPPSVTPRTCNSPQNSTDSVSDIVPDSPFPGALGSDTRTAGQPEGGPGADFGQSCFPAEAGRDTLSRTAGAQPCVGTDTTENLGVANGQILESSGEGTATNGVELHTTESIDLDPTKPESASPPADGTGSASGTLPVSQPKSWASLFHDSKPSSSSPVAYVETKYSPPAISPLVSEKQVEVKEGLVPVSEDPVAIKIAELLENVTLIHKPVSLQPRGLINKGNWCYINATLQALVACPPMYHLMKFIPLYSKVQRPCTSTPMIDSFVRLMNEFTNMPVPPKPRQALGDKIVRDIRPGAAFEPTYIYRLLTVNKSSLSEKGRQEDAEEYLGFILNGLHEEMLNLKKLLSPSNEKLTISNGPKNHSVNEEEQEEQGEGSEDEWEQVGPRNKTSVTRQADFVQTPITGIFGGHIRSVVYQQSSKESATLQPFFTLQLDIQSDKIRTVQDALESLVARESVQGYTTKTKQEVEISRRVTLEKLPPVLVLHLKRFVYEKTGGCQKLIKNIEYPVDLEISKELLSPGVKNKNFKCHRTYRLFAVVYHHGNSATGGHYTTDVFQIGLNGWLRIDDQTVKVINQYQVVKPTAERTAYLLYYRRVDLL
How it was run: as §1

USP15 = target: T6, USP15 (UniProt Q9Y4E8)
T6 sequence (whole entry): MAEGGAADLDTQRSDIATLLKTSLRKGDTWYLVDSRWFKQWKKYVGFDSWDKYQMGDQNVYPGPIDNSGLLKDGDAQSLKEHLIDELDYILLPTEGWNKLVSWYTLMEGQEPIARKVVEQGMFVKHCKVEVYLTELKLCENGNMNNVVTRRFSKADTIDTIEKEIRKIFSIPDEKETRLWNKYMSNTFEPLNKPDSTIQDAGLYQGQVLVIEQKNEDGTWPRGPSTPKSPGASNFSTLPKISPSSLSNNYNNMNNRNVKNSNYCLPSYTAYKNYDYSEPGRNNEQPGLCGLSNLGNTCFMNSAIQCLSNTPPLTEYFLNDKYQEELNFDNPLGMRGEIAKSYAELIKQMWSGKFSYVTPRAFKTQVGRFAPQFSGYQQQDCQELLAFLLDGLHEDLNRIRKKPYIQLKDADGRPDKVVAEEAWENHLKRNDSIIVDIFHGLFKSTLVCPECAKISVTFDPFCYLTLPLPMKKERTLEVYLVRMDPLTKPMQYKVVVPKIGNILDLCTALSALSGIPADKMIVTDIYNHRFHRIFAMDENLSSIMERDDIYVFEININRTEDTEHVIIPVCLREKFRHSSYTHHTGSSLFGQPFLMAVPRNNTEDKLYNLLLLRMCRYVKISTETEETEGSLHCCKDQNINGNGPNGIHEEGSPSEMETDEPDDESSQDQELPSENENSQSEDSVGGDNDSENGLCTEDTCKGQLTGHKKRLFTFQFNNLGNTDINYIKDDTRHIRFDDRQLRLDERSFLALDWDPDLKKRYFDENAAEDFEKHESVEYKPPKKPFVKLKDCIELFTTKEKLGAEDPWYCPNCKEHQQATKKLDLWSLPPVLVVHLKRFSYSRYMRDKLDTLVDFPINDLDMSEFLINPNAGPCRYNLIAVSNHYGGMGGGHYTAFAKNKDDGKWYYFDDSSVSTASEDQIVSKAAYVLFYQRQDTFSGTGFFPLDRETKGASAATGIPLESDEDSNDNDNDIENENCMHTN
How it was run: as §1

Measured: log2 ratio of Biotin-Ahx-Ub-VS probe labelling

Cc1ncc2c(n1)CCN(C(=O)CCl)C2
inactive: OTUD6B -0.152 | OTUD7B -0.47 | PRPF8 0.0188 | PSMD7 0.0625 | UCHL1 -0.771 | UCHL3 0.268 | UCHL5 0.0568 | USP10 -0.242 | USP15 -0.636
